# PubChem BioAssay (Tox21)
# The source made the active and inactive calls. Calls come from the whole dose curve; as a rule, active = well fitted curve in the direction sought with a large enough effect in the repeat runs; inconclusive = weak or mixed curves; inactive = flat fitted curve, though single readings scatter.
# Assay: qHTS assay to test for compound auto fluorescence at 460 nm (blue) in HepG2 cell free culture (AID 720685)
# Conditions: Cell-free culture medium, blue autofluorescence 405/460 nm; series mostly up to 46 µM
# Method in brief: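 Cell-free plates of MEM plus 10% FBS received 23 nL compound or DMSO vehicle; blue-channel (405/460 nm) intensity scored against triamterene as reference fluorophore.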
row,Structure (SMILES),outcome
1,O=C(Cn1c(=O)sc2ccc(Cl)cc21)N1CCN(CCO)CC1,inactive
2,COc1ccc2c(c1)OC(C)(C)C(c1ccccc1)C2c1ccc(OCCN2CCCC2)cc1 (stereo unspecified),inactive
3,C[C@H](N)C(=O)N[C@@H](C)P(=O)(O)O,inactive
4,OC[C@H]1OC([S-])[C@H](O)[C@@H](O)[C@@H]1O.[Au+] (stereo partly specified),inactive
5,CC[C@@H](C(=O)[C@@H](C)[C@@H](O)[C@H](C)[C@@H]1O[C@@H]([C@@H](CC)C(=O)O)CC[C@@H]1C)[C@H]1O[C@]2(C=C[C@@H](O)[C@]3(CC[C@@](C)([C@H]4CC[C@](O)(CC)[C@H](C)O4)O3)O2)[C@H](C)C[C@@H]1C,inactive
6,C=C1CC[C@H](O)CC1=C/C=C1\CCC[C@]2(C)[C@@H]([C@H](C)CCCC(C)(C)O)CC[C@@H]12,inactive
7,CCOC(=O)Oc1c(OC)cc(C(=O)O[C@@H]2C[C@@H]3CN4CCc5c([nH]c6cc(OC)ccc56)[C@H]4C[C@@H]3[C@H](C(=O)OC)[C@H]2OC)cc1OC,inactive
8,Nc1nc2[nH]cc(CCc3ccc(C(=O)N[C@@H](CCC(=O)O)C(=O)O)cc3)c2c(=O)[nH]1,inactive
9,CC(CC(c1ccccc1)c1ccccc1)NC(C)(C)C (stereo unspecified),inactive
10,NC[C@@H]1O[C@H](O[C@H]2[C@@H](O)[C@H](O[C@@H]3[C@@H](O)[C@H](N)C[C@H](N)[C@H]3O[C@H]3O[C@H](CN)[C@@H](O)[C@H](O)[C@H]3N)O[C@@H]2CO)[C@H](N)[C@@H](O)[C@@H]1O,inactive
11,OC1OC[C@@H](O)[C@H](O)[C@@H]1O (stereo partly specified),inactive
